# Hit rate of the full screen: of about 68,000 compounds, about 2,700 (4%) showed an effect of 50% or more. The sample as a whole holds a higher share of strong results than the screen did.
# Test system: Plasmodium berghei
# Test: Screen against P. berghei liver stage (PbLuc), transformed with Luciferase, at 2uM
# Type: functional, HepG2
# Conditions: tested at 2 uM
row,SMILES,INHIBITION [%]
1,Cc1nn(C)c(C)c1C(=O)NN1CCOCC1,27.88
2,CCCS(=O)(=O)NCc1nc(C)cc(N2CCCC2)n1,15.84
3,CC(C)CC(O)C1CCN(C(=O)c2ccc(C(C)C)[nH]c2=O)CC1 (centres undefined),-25.72
4,COc1ccc(C2CCN(Cc3cscn3)CC2)cc1,56.84
5,c1cnc(N2CCOCC3(CN(Cc4nccs4)CCO3)C2)nc1 (centres undefined),14.39
6,Cc1nnc2n1CCN(C(C(=O)N1CCCCC1)c1ccccc1)C2 (centres undefined),-40.65
7,Cc1ccc(CN2CCOC3(CCN(C(=O)N4CCCC4)CC3)C2)cc1,33.35
8,CC1c2ncc(Cn3cncn3)n2CCN1C(=O)c1ccccn1 (centres undefined),23.97
9,Cc1ccsc1-c1nccn1CCN1CCCCC1CO (centres undefined),-12.08
10,NCCO[C@H]1C[C@@H](O)C12CCN(Cc1c(F)cccc1F)CC2,2.9
11,O=C(NCCc1ccsc1)c1ccoc1,52.08
12,Cc1nn(C)cc1Cn1c(=O)cnc2ccccc21,2.82
13,Cc1cnn(CCCNC(=O)NC(C)C(=O)Nc2ccccc2)c1 (centres undefined),-17.39
14,CN1CCCN(C(=O)c2ccnn2-c2ccc3ccccn23)CC1,-25.2
15,Clc1ccccc1OC1CN(CC2CCOC2)C1 (centres undefined),-14.36
16,c1ccc(C[C@H]2CN(Cc3nccs3)CC[C@@H]2OCC2CC2)cc1,41.79
17,COc1ccc(CNC(Cc2ccsc2)c2ncccc2C)cc1OC (centres undefined),-31.69
18,CC(C)Nc1cc(N2CCC(n3cc(C4CC4)nn3)CC2)ncn1,-46.8
19,CCc1nc(CC(=O)N2CCC(C(=O)N(CC)CC)CC2)cs1,-6.37
20,CC(C)N1[C@H](CN2CCCC2)C[C@@H]2CN(Cc3ccoc3)CC[C@@H]21,1.92
21,CN1CCOC(CNCc2cnc(C(C)(C)C)s2)C1 (centres undefined),11.01
22,O=C(Nc1c(N2CCCC2)cccc1N1CCCC1)c1cnsn1,52.38

row,SMILES,INHIBITION [%]
1,Cc1nn(C)c2sc(C(=O)N3CCCC(n4ccnc4C)C3)cc12 (centres undefined),51.49
2,CC(=O)N1N=C(c2ccco2)OC1C(=O)NCCc1ccc(O)cc1 (centres undefined),20.42
3,COc1cc2c(cc1CNCc1ccnc(-n3cccn3)c1)OC(C)C2 (centres undefined),17.61
4,CC(=O)Nc1cccc(OCCNC(=O)N(C)Cc2ccncc2)c1,-44.49
5,Cc1ccc(C(=O)N2CCC3(CC2)CCN(CCN(C)C)C3=O)cn1,39.92
6,CCC[C@H]1CN(CCOC)C[C@@H]1NC(=O)Cn1cc(C)cn1,-17.99
7,Cc1noc(C)c1C(=O)N1CC[C@H]2C[C@@H](c3ccncn3)O[C@@H]2C1,1.42
8,COc1ncccc1CNC1CCc2c(ccc(=O)n2CC2CC2)C1 (centres undefined),24.04
9,O=C(c1ccncc1F)N1CC[C@@H]2OC(COCC3CC3)CC[C@@H]21 (some centres undefined),27.08
10,Cc1cccc2c1NC1(CCCC1)NC2=O,19.81
11,CCn1ncc2c1CCCC2NCc1cc(Cl)c(OC)c(OC)c1 (centres undefined),11.18
12,CC(=O)Nc1cccc(CN2CCCC2C(=O)Nc2nccs2)c1 (centres undefined),-4.48
13,CC(=O)N1CCC2(CC1)COC(COCc1ccccn1)C2 (centres undefined),53.55
14,CNc1nc(C(=O)NCC2CCOc3ccccc3C2)cs1 (centres undefined),76.82
15,COCC(=O)N1CCC2(CC1)COC(COCc1ccccn1)C2 (centres undefined),37.41
16,CN(C)c1ncccc1CNC(=O)NCC(c1cccs1)N(C)C (centres undefined),31.55
17,CCn1nc(C)c(CNC(=O)c2nnc3ccc(OC)cc3n2)c1C,33.58
18,Cc1ccc(C(=O)N2CC(C(N)=O)O[C@H](C)C2)c(C)c1 (some centres undefined),-3.25
19,COc1ccc(CN2CC[C@H](O)[C@@H]2Cc2cnn(C)c2)cc1,-10.92
20,CCN(CC)S(=O)(=O)CC(=O)Nc1ccsc1,64.08
21,Cc1cnn(C2CCCN(C(=O)c3ccnc(N(C)C)c3)C2)c1 (centres undefined),-21.91
22,CCC(=O)N1CCCC(c2cc(Nc3ncccn3)nc(C)n2)C1 (centres undefined),11.08

row,SMILES,INHIBITION [%]
1,O=C1C[C@H]2[C@@H](CCN2C(=O)Cc2cccs2)N1Cc1ccncc1,17.77
2,OCCN1CCN(Cc2coc(-c3ccccc3Cl)n2)CC1,58.53
3,COC(=O)COc1cc(NCc2c(C)noc2C)c(Cl)cc1C,-55.9
4,c1cc(-c2cnccn2)cc(-c2ccn(CCN3CCCCC3)n2)c1,11.33
5,COC(=O)[C@H]1C[C@@H](O)CCN1S(=O)(=O)c1ccc(F)cc1F,16.25
6,Cc1ccc(C)n1-c1c(C(=O)NCC(C)N(C)C)cnn1C (centres undefined),28.5
7,COc1cccc(-c2cc(NCCN(C)C)nc3[nH]ccc23)n1,0.51
8,O=C1CC[C@@H]2[C@@H](CCN2C(=O)c2ccsc2)N1Cc1ccncc1,37.48
9,Cc1cc(C(=O)N2CCN(c3nc4c(C(C)C)cccc4s3)CC2)on1,61.06
10,Nc1ncccc1CN1C[C@H]2CC[C@@H](C1)N(CC1CC1)C2=O,70.26
11,CCCN1CCC2(C1)c1ccccc1S(=O)(=O)N2Cc1ccccc1 (centres undefined),9.87
12,OCC1CCCN1c1cc(NCc2cc3ccccc3o2)ncn1 (centres undefined),-15.36
13,COc1cccc(CN2C[C@@H]3COC[C@]3(COCc3ccccn3)C2)c1,17.35
14,COCc1ccccc1NC(=O)[C@@H]1CCCN1C(=O)c1ccco1,1.86
15,Cc1nocc1C(=O)N1CCc2c(CN(C)C)nn(C)c2C1,51.81
16,COC(=O)[C@@H]1Cc2ncn(C)c2CN1S(=O)(=O)c1ccc(C)cc1,6.24
17,COCCN1CCC2(CC1)CC(NC(=O)CN(C)C)c1ccccc1O2 (centres undefined),48.52
18,O=C(CCc1ccsc1)Nc1ccnn1C1CCS(=O)(=O)C1 (centres undefined),-38.89
19,O=S(=O)(c1cccnc1)N1CCCCC1CCN1CCOCC1 (centres undefined),-13
20,Cc1ccc(C(=O)N2CCC3(CCN3c3ncccn3)C2)cn1 (centres undefined),-55.08
21,Cc1cc(C)nc(C2CCN(C(=O)CCn3nnc4ccccc43)C2)n1 (centres undefined),13.22
22,CC[C@@H](C)[C@@H](N)C(=O)Nc1cccc(-c2cnc(NCCO)nc2)c1,-35.83

row,SMILES,INHIBITION [%]
1,O=C(NCC(=O)N1CCCCC1)c1sccc1C1CC1,54.62
2,COc1cc(N2C[C@@H]3COC[C@]3(C(=O)NCc3ccccn3)C2)ncn1,-23.31
3,CCn1c(CN2CCCN(C(=O)OC)CC2)nc2c(F)cccc21,20.28
4,CC(C)(C)CN1CC(COc2ccccc2)Oc2ccncc2S1(=O)=O (centres undefined),14.96
5,Cc1cc(C(=O)NC2CCCCNC2=O)c(=O)[nH]c1C (centres undefined),52.08
6,CCCc1cc(CN(C)C2CC(C)(C)NC(C)(C)C2)n[nH]1,62.51
7,CC(C)NC(=O)C1CN(C(=O)N2CCCC2)CC12CCOCC2 (centres undefined),17.51
8,c1cnn(CC2CN(CCCOc3ccc4c(c3)OCO4)CCO2)c1 (centres undefined),-14.46
9,CC(C)CN1CCC(c2nnc(CN3CCCC3)n2C2CC2)CC1,8.03
10,COCCc1noc(CN(C)C2CCCN(c3cccnn3)C2)n1 (centres undefined),1.07
11,C1=CCN(c2nc(CC3CC3)nc3c2CCN(C2CCOCC2)CC3)C1,-59.35
12,CN1[C@@H](CCC(=O)NCc2ccc(F)cc2)CNC(=O)[C@H]2NCC[C@H]21,4
13,O=C1NCCN(CC2CC2)C12CCN(Cc1ccco1)CC2,61.9
14,O=C(c1cccc(Oc2ccccc2)c1)N1CCCC(O)(CO)CC1 (centres undefined),53.66
15,CC(=O)NC1CCCN(C(=O)NCc2cccnc2N(C)C)C1 (centres undefined),20.71
16,N#Cc1ccc(CN2CCCN(CCCn3cncn3)CC2)cc1,65.3
17,CCCn1ncc(C2CC(=O)NCc3nc4cc(C)ccn4c32)c1C (centres undefined),48.21
18,FC(F)(F)C1CCc2nnc(CNCc3cccs3)n2C1 (centres undefined),58.98
19,O=C(NCC(F)(F)F)C1CCC(=O)N(C2CCCC2)C1 (centres undefined),9.13
20,Cn1c(C2CC2)nc2c1CCN(CC(=O)Nc1nncs1)C2,22.51
21,O=c1[nH]nc2c(S(=O)(=O)N3CCCCC3)cccn12,6.33
22,CN(C)c1cccc(C(=O)Nc2cnn(Cc3ccncc3)c2)c1,-34.79

row,SMILES,INHIBITION [%]
1,CCCS(=O)(=O)N1CCOC2(CCCN(c3ccc(C)nn3)C2)C1 (centres undefined),-15.73
2,c1cc(CN2CCCCC2c2ccc(Nc3cnccn3)nc2)ccn1 (centres undefined),42.53
3,COc1cc(CNCCn2cc(C)cn2)c2c(c1)CC(C)O2 (centres undefined),-11.26
4,CN(CC(=O)NCCC#N)C(c1ccccc1)c1ccccc1,21.71
5,CC(C)CN1CC[C@@H]2[C@H](CC1)N(C(=O)c1ccccc1)CCS2(=O)=O,-1.31
6,O=C(Nc1cccnc1)C1Cc2nc(-c3ccsc3)sc2N1CC1CC1 (centres undefined),18.2
7,O=C1N(CC2CC2)CCC12CCN(c1ncccn1)CC2,8.37
8,Cn1nc(C2CC2)c2c1NC(=O)CC2c1cc(CN2CCCC2)cs1 (centres undefined),73.26
9,c1ccc(CCN2CCCC2c2cccc(Nc3nccs3)n2)cc1 (centres undefined),30.29
10,CC(CC(=O)NCCNS(C)(=O)=O)C1CCCCC1 (centres undefined),-13.76
11,Cc1cc(CN2CCC(CNC(=O)c3ccc4[nH]cnc4c3)C2)[nH]n1 (centres undefined),-48.91
12,COCCOCC(=O)Nc1ccc(C)cc1F,11.28
13,Cc1nc(CNC(=O)Nc2cc(F)ccc2N2CCN(C)CC2)no1,29.53
14,O=C(c1cnccn1)N1C[C@@H]2CCN(c3cnccn3)C[C@@H]2C1,24.95
15,CCc1ccc(-c2cn3c(C(=O)N[C@H](C(N)=O)[C@@H](C)O)csc3n2)cc1,61.82
16,Cc1cc(CN2CCc3nn(C)c(=O)cc3C2)no1,22.34
17,Cc1nc(C)c(C(C)NCc2c(C)nn(C)c2N(C)C)s1 (centres undefined),-30.49
18,Cc1nnc(NC(=O)NCCN(C(=O)OC(C)(C)C)C2CC2)s1,-25.33
19,CC(=O)N(Cc1ncc(C)o1)C1CCN(CCc2cccs2)C1 (centres undefined),64.16
20,CCc1c(C(=O)N2CCOC(C)(C)C2)cnn1-c1ccccn1,61.63
21,Cc1noc(C)c1CNC1CCN(c2ccccc2OC(F)F)C1 (centres undefined),-15.77

# — ChEMBL document CHEMBL4513216, “Probing the Open Global Health Chemical Diversity Library for Multistage-Active Starting Points for Next-Generation Antimalarials” (ACS Infect Dis, 2020)
